# Screens (PubChem)
# DAX1 inh-1 – DAX1 (NR0B1) inhibition, primary screen | HEK293T StAR-luciferase reporter, SF-1/DAX-1 repression relief | inhibition, % at 6.8 µM | 370,000 compounds, 1.1% hits;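 active means inhibition above the mean over all tested compounds plus 3 SD, cut at about 3.6% in these data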;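 further: 0% = DAX-1 cells with DMSO and 100% = cells lacking DAX-1 with DMSO; higher inhibition means more luminescence from relief of DAX-1 repression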
# hgDAF12 agonist – activates the H. glycines DAF-12 receptor ligand-binding domain; HEK293 GAL4-hgDAF12 UAS-luciferase reporter, agonist luminescence; normalized to butyrate control; activation, % at 6.8 µM; 370,000 compounds, 1.8% hits;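 active means activation above a cutoff set at the mean of all screened compounds plus 3 SD, cut at about 10% in these data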;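 further: 0% = DMSO wells and 100% = sodium butyrate wells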
# DAX1 inh-2 – NR0B1 (DAX1) inhibition; 340,000 compounds, 0.99% hits; P51843; AID 504766; inhibition, % at 6.75 µM; HEK293 Gal4-DAX1 luciferase reporter, luminescence;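 active means inhibition above the mean over all tested compounds plus 3 SD, cut at about 4.2% in these data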;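 further: 0% = DAX1-transfected cells with DMSO and 100% = empty-vector control cells with DMSO; inhibition shows as a rise in luminescence from relieved DAX1 repression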
# Target sequence (P51843 207-470 limits assumed): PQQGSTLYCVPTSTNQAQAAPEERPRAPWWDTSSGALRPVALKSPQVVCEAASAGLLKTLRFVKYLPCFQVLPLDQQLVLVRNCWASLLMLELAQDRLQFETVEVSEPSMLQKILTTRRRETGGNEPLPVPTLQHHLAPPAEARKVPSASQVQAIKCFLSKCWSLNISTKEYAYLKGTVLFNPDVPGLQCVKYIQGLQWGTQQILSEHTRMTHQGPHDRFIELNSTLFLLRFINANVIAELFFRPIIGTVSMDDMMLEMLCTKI
# AHR act – human AHR activation. activation, % at 5 µM. AHR-responsive luciferase reporter cells, luminescence. AID 2796. 320,000 compounds, 2.5% hits; in the data active means activation above about 47%;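 further: 0% = vehicle wells and 100% = reference agonist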
# hcDAF-12 act – activates DAF-12 receptor from parasite H. contortus; HEK293 hcDAF-12 lit1-tk-luc reporter, luminescence; 0% DMSO, 100% Δ7-dafachronic acid; activation, % at 6.8 µM; 370,000 compounds, 1.4% hits; AID 652067;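 active means activation above the mean of all tested compounds plus 3 SD, cut at about 5.5% in these data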;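 further: 100% = response to 3 µM Δ7-dafachronic acid high control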
# ssDAF12 agonist – S. stercoralis DAF-12 activation, primary screen; 370,000 compounds, 1% hits; AID 652126; HEK293 ssDAF-12/GRIP1 lit1-tk-luc reporter, luminescence; % of 3 µM dafachronic acid response; activation, % at 6.8 µM;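 active means activation above the mean over all tested compounds plus 3 SD, cut at about 0.9% in these data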;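 further: 0% = DMSO-only wells and 100% = 3 µM delta7-dafachronic acid wells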
# Active calls of the source: *; . = no result given. Sampled rows, rich in hits. Any-hit rate of the full collection: about 5.7%.
SMILES,DAX1 inh-1,hgDAF12 agonist,DAX1 inh-2,AHR act,hcDAF-12 act,ssDAF12 agonist
CC(C)c1ccc(/C=C2\SC(=O)N(CC(=O)NC3CCS(=O)(=O)C3)C2=O)cc1 (configuration not stated),2.9,10.9*,0.0,2.1,2.0,-1.2
CC(C)c1ccc(N(C(=O)c2csnn2)C(C(=O)NC(C)(C)C)c2ccncc2)cc1 (configuration not stated),0.8,16.7*,2.2,15.8,6.3*,-0.3
CN(C)/C=N/c1sc2c(c1C#N)CCCC2,1.0,7.7,0.5,9.2,0.7,-1.0
COc1ccc(F)cc1C(=O)C1CCCN(Cc2cccn2-c2cccnc2)C1 (configuration not stated),-0.6,-2.6,0.3,52.2*,-0.8,-1.9
CCOc1cc(C(=O)Nc2cc(C)ccn2)cc(OCC)c1OCC,-1.2,-0.7,-3.3,17.0,-1.1,-1.9
CC(=O)Nc1cncc(-c2cccc(N(C)C)c2)n1,0.6,4.8,.,.,3.3,-1.3
COc1ccc(-c2cc3ccc(OCC(C)=O)cc3oc2=O)cc1OC,2.8,4.1,0.4,7.1,4.0,-1.1
CCOc1ccc(NC(=O)c2ccccc2O)cc1,3.1,12.3*,-1.0,1.1,5.2,0.1
CCOC(=O)c1c(C)oc2c1c(C=NC1CCS(=O)(=O)C1)c(O)c1ccccc12 (configuration not stated),0.4,-3.0,-0.8,1.7,-0.5,0.3
CCCCOc1ccc(N2CC(C(=O)NCCc3ccc(OC)c(OC)c3)CC2=O)cc1 (configuration not stated),0.4,3.4,-0.8,2.6,-0.2,-0.9
CC(=O)N1CCOc2ccc(S(=O)(=O)Nc3ncccc3C)cc21,0.1,0.5,-0.1,-3.7,-1.2,-0.6
O/N=C1\CCCc2ccc3ccccc3c21,0.6,1.7,-0.8,12.6,1.1,-0.8
Clc1nn2cnnc2c2ccccc12,0.0,-3.2,6.2*,-2.2,-2.1,-1.0
O=C1NC(=Nc2ccccc2)S/C1=C\c1cccs1,0.0,6.7,1.0,72.0*,4.6,1.4*
Oc1ccccc1-c1cc(C(F)(F)C(F)F)[nH]n1,-0.1,2.4,0.2,1.2,-0.6,-1.9
Cc1cc(=O)oc2cc(OC(C)C(=O)N3CCCc4ccccc43)ccc12 (configuration not stated),-0.3,-0.7,1.2,21.1,2.3,-0.8
COc1ccc2c(c1)sc1nc(-c3ccccc3)cn12,-1.9,-13.1,-4.6,56.5*,-3.1,-2.0
Cc1cccc(Cc2nnc(CCC(=O)N(CC3CC3)CC3CCCO3)o2)c1 (configuration not stated),0.2,12.5*,3.4,25.0,1.9,-0.8
COc1ccc(C(C(=O)NCc2ccccc2)n2c(=O)c(-c3cc4ccccc4[nH]3)nc3ccccc32)cc1 (configuration not stated),2.0,4.4,.,.,3.5,0.1
CCOC(=O)c1sc(NC(=O)Cc2ccc(F)cc2)nc1C,0.1,0.9,1.1,2.6,0.2,-1.3
CC1(CCc2ccccc2)NC(=S)N(c2ccc(Cl)cc2)N1 (configuration not stated),-0.2,2.2,0.5,54.5*,2.8,-0.5
N/C(=N\OC(=O)c1ccc(Cl)c(Cl)c1)c1ccccn1,4.2*,10.7*,0.5,71.7*,5.5,0.6
O=C(/C=C/c1cccc(Cl)c1)Nc1ncccn1,0.2,7.5,1.2,64.1*,1.2,-1.3
CSc1nc2c(C)c(C)c(C)c(C)c2[nH]1,-0.4,4.1,5.1*,47.5*,-2.1,-0.9
COc1ccc(-c2nnc(SCC(=O)NC3CC3)o2)c(OC)c1,4.3*,2.3,-0.7,.,0.6,-0.8
COC(=O)C1=NNCC12CC(=O)N(c1ccc(Br)cc1)C2=O (configuration not stated),0.0,1.2,-1.2,-4.4,-2.0,-1.3
CC1CCN(C(=S)SCc2nc(N)nc(Nc3ccccc3)n2)CC1,-0.2,-0.8,2.2,5.6,-1.0,-0.4
O=C(CC(O)CCc1ccccc1)c1ccc(O)cc1 (configuration not stated),1.6,1.4,8.4*,5.1,1.6,-0.9
c1ccc2[nH]c(SCC3CCCCO3)nc2c1 (configuration not stated),2.2,11.2*,1.0,6.3,2.8,-0.3
